The source of these data is PubChem BioAssay (Tox21).

Structures are written as SMILES. Unmarked numbers belong to inactive results. Calls come from the whole dose curve.
% is set by controls: 0 for no effect and ±100 for the full control effect.

The test is described as follows: qHTS assay to identify small molecule agonists of the sonic hedgehog signaling (Shh) pathway (AID 1259368).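 Note: NIH/3T3-derived 3T3Gli1-Luc cells carrying a stable Gli1-driven firefly luciferase reporter; nearly all actives have a fitted effect of over 15% in size.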 Particulars: NIH/3T3 Gli1-Luc reporter, luciferase, 24 h, stronger effect = higher value; series mostly up to 92.4 µM; activity change: at the top concentration. From the text: National Center for Advancing Translational Sciences [NCATS]
NIH Chemical Genomics Center [NCGC]
U.S. Environmental Protection Agency [EPA]
National Institutes of Environmental Health Sciences [NIEHS]
National Toxicology Program [NTP]
The sonic hedgehog (Shh) pathway is essential for normal embryonic development. Dysregulation of the Shh pathway can cause severe developmental defects in organs. Therefore chemicals that interfere with the pathway are potential developmental toxicants. A cell line designated 3T3Gli1-Luc (DMB/OARSA/CFSAN/FDA, Laurel, MD), a NIH/3T3 derived clone containing stably integrated Gli1-Luc reporter is used to detect chemical interference of the Shh pathway, by changes in the expression of the firefly Luc gene under the control of the Gli1 transcriptional response element. This cell line was used to screen Tox21 libraries for identifying and prioritizing the potential developmental toxicants that interfere Shh pathway.
3T3 Gli1-Luc cells were dispensed at 2,000 per well in 5uL of culture medium into white solid bottom 1536-well plates (Greiner Bio-One, Monroe, NC) using a Multidrop Combi (Thermo Scientific, Waltham, MA) dispenser. The assay plates were incubated at 37 C and 5% CO2 for 4hr, and then 23nL of compounds dissolved in DMSO and positive control were transferred using a Pintool station (Wako, San Diego, CA). The assay plates were incubated at 37C and 5% CO2 for 24hr. For luciferase read, 4uL of Amplite Luciferase reporter gene assay reagent (AAT Bioquest, Inc. Sunnyvale, CA) was added to each well of the assay plates using Flying Reagent Dispenser (FRD, Aurora Discovery, San Diego, CA) and incubated at room temperature for 30min. The luminescence signal was measured using a ViewLux plate reader (Perkin Elmer, Shelton, CT).
As for `CC(=O)c1ccc2c(c1)Cc1ccccc1-2`, the “activity change” value was 4.74%.
In the case of `O=C(OCC1(COC(=O)c2cccnc2)CCCC(COC(=O)c2cccnc2)(COC(=O)c2cccnc2)C1O)c1cccnc1`, the “activity change” value is 0.0136% [at 42.5 µM].
Under `C=C(C)C(=O)OCc1ccccc1` stands -1.37%.
Then `CC(=O)N[C@@H](CCC(=O)O)C(=O)O`, with -0.188% [at 42.5 µM].
Under `C[C@@H]1O[C@@H](O[C@@H]2[C@@H](O)[C@H](OCCc3ccc(O)c(O)c3)O[C@H](CO[C@@H]3O[C@H](CO)[C@@H](O)[C@H](O)[C@H]3O)[C@H]2OC(=O)/C=C/c2ccc(O)c(O)c2)[C@H](O)[C@H](O)[C@H]1O` stands -1.75%; under `O=C1CC(c2ccc(Cl)cc2)CC(=O)N1`, 0.0683% [at 42.5 µM]; under `CCCCN`, -0.251% [at 42.5 µM].
Regarding `CCOc1cc(NC(C)=O)ccc1C(=O)OC`, the “activity change” value was -0.184% [at 42.5 µM].
For the compound `Cc1ccc2ccc(Cl)cc2n1`, the “activity change” value was -0.328% [at 42.5 µM].
For `Nc1ccc2cc(S(=O)(=O)O)cc(O)c2c1`, the “activity change” value was 0.01%.
Then `ClCCCl`, with 0.216%.
Under `CC(S)C(=O)NCC(=O)O` (stereo not given) stands -0.687% [at 42.5 µM].
Under `CCOc1cc([N+](=O)[O-])c(OCC)cc1N1CCOCC1` stands 0.531%; under `CCCCCCCCCCl`, -0.454%; under `NCCN1CCOCC1`, -0.21%.
Take `On1nnc2ccccc21`: the “activity change” value was 1.16%.
Then `CC(CC=O)CCCC(C)(C)O` (stereo not given), with 0.193%.
For `NS(=O)(=O)c1ccc(NC(=O)CCC(=O)O)cc1`, the “activity change” value is 0.0766% [at 42.5 µM].
Then `O=C(/N=N/C(=O)OCc1ccccc1)OCc1ccccc1`, with 3.71%; and `CCOC(=O)CC(=O)c1ccccc1`, with -0.497%.
Consider `O=C1O[C@@H]2[C@@H](O)[C@H](O)O[C@@H]2[C@H]1O`, for which the “activity change” value was -0.0089%.
Under `CC(C)(C)NC(N)=O` stands -0.73%; under `O=C(CCN1CCN(CCO)CC1)N1c2ccccc2Sc2ccc(C(F)(F)F)cc21`, 2.76% [at 42.5 µM].
Under `CC(=O)Nc1ccc(S(=O)(=O)Cl)cc1` stands -1.91%; under `c1ccc2nccnc2c1`, 1.75%.
Under `C[Si](C)(C)C` stands 1.7%; under `Nc1ccc(S(=O)(=O)Nc2ccc(Cl)nn2)cc1`, -0.225% [at 42.5 µM].
As for `C=C(C)C1CCC(C)(O)CC1` (stereo not given), the “activity change” value was 0.0427%.
Take `CC(=O)c1sc(C)nc1C`: the “activity change” value was 0.21%.
Turning to `CC(COC(C)(C)C)OCCCO` (stereo not given), the “activity change” value is -5.93%.
Regarding `COc1ccc2c(c1)C(=O)N(CCc1ccc(S(=O)(=O)NC(=O)NC3CCCCC3)cc1)C(=O)C2(C)C`, the “activity change” value was -0.623% [at 42.5 µM].
Then `CCCCC(CC)COCCO` (stereo not given), with 0.0526%; and `COc1ccc(Br)c(C)c1`, with -0.061%.
Under `O=S(=O)(O)c1ccc2cc(O)c(S(=O)(=O)O)cc2c1` stands -0.0201%; under `O=C(Nc1ccc(Cl)c(Cl)c1)C1CC1`, 1.17% [at 42.5 µM].
Then `FC(F)(F)c1ccccc1-n1ccnc1`, with -0.0755% [at 42.5 µM]; and `Nc1nnc(-c2cccc(Cl)c2Cl)c(N)n1`, with -0.0094% [at 42.5 µM]; and `Cc1cc2cc3c(C)cc(=O)oc3c(C)c2o1`, with -0.102% [at 42.5 µM].
In the case of `CCCCCCCCSCC`, the “activity change” value was 0.187%.
Under `CCCCCCOC(=O)CC` stands 0.0613%.
